Results filed as inconclusive are left out. Where a call stands in place of a potency, no number is given. The source made the active and inactive calls. Calls come from the whole dose curve; as a rule, active = well fitted inhibition curve with a large enough effect; inconclusive = small, poorly fitted or top-dose-only effect; inactive = flat fitted curve, though single readings scatter.
What follows are compounds tested against Calcium and integrin-binding protein 1 (Homo sapiens) (UniProt Q99828) (assay: Primary qHTS for Identification of Calcium Integrin Binding Protein 1 (CIB1) Competitor (AID 1508620;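 note: GST tagged CIB1 binding a fluorescein labelled alphaIIb integrin peptide tracer; top concentration of the series differs between compounds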)). Conditions: CIB1-GST / FITC-alphaIIb peptide fluorescence polarization; series mostly up to 114 µM.
Calcium and integrin-binding protein 1 (Homo sapiens), sequence (Q99828 whole entry, looked up): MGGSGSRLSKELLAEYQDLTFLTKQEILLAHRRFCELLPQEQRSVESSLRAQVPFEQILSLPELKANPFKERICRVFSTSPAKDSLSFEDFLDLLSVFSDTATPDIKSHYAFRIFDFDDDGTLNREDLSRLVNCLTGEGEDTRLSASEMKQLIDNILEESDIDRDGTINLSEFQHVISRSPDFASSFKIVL
Summary of the method: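 Fluorescence polarization competition: CIB1-GST (1 uM final) preincubated with compound 15 min at room temperature, then FITC-labeled alphaIIb peptide (100 nM final) added for another 15 min. Polarization read at Ex 480/Em 540.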

| Compound | Potency |
| --- | --- |
| O=S(=O)(Nc1ccccc1N1CCCCC1)c1ccc(Cl)s1 | inactive |
| O=C(NCCCCCCCCNC(=O)C(Cl)Cl)C(Cl)Cl | inactive |
| Nc1cccc(CNC(=O)c2ccc(Oc3ccc(OCc4cccc(F)c4)cc3)nc2)c1 | inactive |
| COc1c(C)cnc(Cn2cc(C#CCC(C)(C)O)c3c(Cl)nc(N)nc32)c1C | inactive |
| CC1(C)CC[C@]2(C(=O)O)[C@H](O)C[C@]3(C)C(=CCC4[C@@]5(C)CC[C@H](O[C@@H]6O[C@H](CO[C@@H]7OC[C@H](O)[C@H](O)[C@H]7O[C@@H]7OC[C@H](O)[C@H](O)[C@H]7O)[C@@H](O)[C@H](O)[C@H]6O)C(C)(C)C5CC[C@]43C)[C@@H]2C1 (stereo partly specified) | inactive |
| CCCc1cc(C)[nH]c(=O)c1CNC(=O)c1cc(-c2ccc(N3CCN(C(C)C)CC3)nc2)cc2c1cnn2C(C)C | inactive |
| COc1cc(C(=O)O)ccc1NC(=O)C1NC(CC(C)(C)C)C(C#N)(c2ccc(Cl)cc2F)C1c1cccc(Cl)c1F (stereo unspecified) | inactive |
| COc1ccccc1OCCN1CC(COc2cccc3[nH]c4ccccc4c23)OCC1=O (stereo unspecified) | inactive |
| O=C(O)c1ccc(N2C(=O)/C(=C/c3ccc(-c4ccc([N+](=O)[O-])cc4)o3)C=C2c2ccccc2)cc1 | inactive |
| O=S(=O)(c1ccccc1)N(CC(F)(F)F)c1ccc(C(O)(C(F)(F)F)C(F)(F)F)cc1 | inactive |
| CC1(C)CC[C@]23CO[C@@]4(CCC5[C@@]6(C)CC[C@H](O[C@@H]7OC[C@H](O[C@@H]8O[C@H](CO)[C@@H](O)[C@H](O)[C@H]8O[C@@H]8OC[C@@H](O)[C@H](O)[C@H]8O)[C@H](O)[C@H]7O)[C@@](C)(CO)C6CC[C@@]5(C)[C@]4(C)CC2=O)[C@@H]3C1 (stereo partly specified) | inactive |

— PubChem BioAssay (NCATS)
